Laboratory results taken from PubChem BioAssay AID1851 (National Center for Advancing Translational Sciences (NCATS), 2009).
The campaign covered roughly 16,000 compounds. About 5,100 (32%) were called active. Inconclusive results (about 25%) are left out. The list shows a part of the results. A number with no mark means an inactive call. The call rests on the fitted dose curve; in most records, active means well fitted curve in the direction sought with a large enough effect; inconclusive means small, poorly fitted or top-dose-only effect, or effect the other way; inactive means no such curve, though single readings can be large or run the other way.

Target: Cytochrome P450 3A4 (Homo sapiens) (UniProt P08684)
Sequence (P08684 whole entry, looked up): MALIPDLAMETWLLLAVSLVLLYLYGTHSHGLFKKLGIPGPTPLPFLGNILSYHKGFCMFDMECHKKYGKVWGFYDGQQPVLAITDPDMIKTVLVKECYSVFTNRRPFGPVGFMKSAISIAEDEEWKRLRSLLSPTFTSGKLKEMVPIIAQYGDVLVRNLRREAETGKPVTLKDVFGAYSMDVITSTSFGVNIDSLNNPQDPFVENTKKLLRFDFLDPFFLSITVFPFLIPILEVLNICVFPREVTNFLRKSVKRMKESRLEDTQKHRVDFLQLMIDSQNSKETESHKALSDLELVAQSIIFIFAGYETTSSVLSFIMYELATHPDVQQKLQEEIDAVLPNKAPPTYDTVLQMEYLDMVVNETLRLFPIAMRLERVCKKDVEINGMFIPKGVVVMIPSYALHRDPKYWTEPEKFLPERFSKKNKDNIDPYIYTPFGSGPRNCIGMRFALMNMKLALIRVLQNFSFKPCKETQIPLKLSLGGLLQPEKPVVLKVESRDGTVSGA
Test: Cytochrome panel assay with activity outcomes
Details: recombinant CYP, pro-luciferin dealkylation, luminescence, p450-cyp3a4; series mostly up to 57.1 µM
On the % scale 0 is the no-effect control and ±100 the full control effect.

SMILES	AC50	activity, negative = inhibition
O=C1C2C3C=CC(C2C(=O)N1CN1CCOCC1)C1C2C(=O)N(CN4CCOCC4)C(=O)C2C31 (stereo not drawn)	–	-1.18% [at 11.4 µM]
N[C@@H](C(=O)O)c1ccc(P(=O)(O)O)cc1	inactive	–
NC(=O)c1cc[n+](CC2=C(C(=O)O)N3C(=O)[C@@H](NC(=O)[C@H](c4ccccc4)S(=O)(=O)[O-])[C@@H]3SC2)cc1	inactive	–
O=C(NCc1ccccc1)c1onc(CSc2ccc(F)cc2)c1C(=O)NCCCN1CCOCC1	2.51 µM (active)	–
CC(C)CN1CCC2(CC1)CCN(C(=O)c1cc(C(F)(F)F)cc(C(F)(F)F)c1)CC2	inactive	–
CC(=O)[C@H]1CC[C@@H]2[C@H]3CC=C4C[C@@H](O)CC[C@]4(C)[C@H]3CC[C@]12C	inactive	–
O=C(Nc1ccccc1Cl)c1ccccc1Cl	inactive	–
CCOC(=O)[C@H](N)/C=C(\C)CP(=O)(O)O	inactive	–
c1ccc2c(CC3NCCN3)cccc2c1	–	-5.75% [at 11.4 µM]
CC(C)CO/N=C1/C[C@@H](O)[C@@H](O)[C@@H]2[C@H]3C(=O)N(c4ccc(F)cc4F)C(=O)[C@@H]3CC[C@@H]12	–	0.624% [at 11.4 µM]
CC(=O)Nc1ccc(NC(=O)C/C(C)=N/NC(=O)C(=O)N2CCCC2)cc1	inactive	–
COC(=O)[C@@]1(Cc2ccc(F)cc2)[C@H]2c3cc(C(=O)N4CCCC4)n(Cc4ccc(C)o4)c3C[C@H]2CN1C(=O)c1ccccc1	3.16 µM (active)	–
C/C(=N\Nc1nnc(C)c(=O)[nH]1)C(=O)O	inactive	–
COc1ccc(C2C3=C(CC(C)(C)CC3=O)Oc3ncn(CC(C)C)c(=N)c32)cc1 (stereo not drawn)	12.6 µM (active)	–
CC(CCc1ccccc1)NS(=O)(=O)c1ccccc1 (stereo not drawn)	inactive	–
COc1cccc(C(=O)NNC2=CC(=O)CC(C)(C)C2)c1	–	3.39% [at 2.29 µM]
O=C(c1cnccn1)N1CCC2(CCCN(c3cccc(-c4ccccc4)c3)C2)CC1	2 µM (active)	–
N[C@]1(C(=O)O)CCc2cc(P(=O)(O)O)ccc21	inactive	–
O=C(Nc1cccc(-c2nc3ccccc3s2)c1)c1ccc2c(c1)OCO2	2.24 µM (active)	–
COc1ccc(C(=O)N2CCC[C@@]3(CCN(C(=O)Nc4cccc(C#N)c4)C3)C2)cc1	7.94 µM (active)	–
CCN1C(=O)C(O)(C2COC(C)(C)CC2=O)c2ccccc21 (stereo not drawn)	inactive	–
Clc1ccc2c(NCCNC3CCCCC3)ccnc2c1	–	-5.83% [at 11.4 µM]
COc1ccccc1CNC(=O)C/C(C)=N/NC(=O)Cc1ccccc1	7.94 µM (active)	–
Cc1nn(C)cc1C(C(=O)NC1CCCCC1)N(C(=O)Cc1cccs1)c1ccc(C(C)C)cc1 (stereo not drawn)	2.51 µM (active)	–

SMILES	AC50	activity, negative = inhibition
Cc1cccc(OCCCC(=O)Nc2ccccc2C(F)(F)F)c1	14.1 µM (active)	–
CC(C)CNCC(=O)N1c2ccccc2Sc2ccccc21	11.2 µM (active)	–
Cc1cccc(C)c1OC[C@H](C)N	–	-12.4% [at 25.6 µM]
OCCCNc1ncnc2[nH]ncc12	–	-20.7% [at 11.4 µM]
COc1ccc(CSC2=C(C#N)C(=O)NC3(CCCCC3)S2)cc1	–	-12.2% [at 11.4 µM]
O=C1O/C(=C\Br)CC[C@@H]1c1cccc2ccccc12	3.98 µM (active)	–
Cc1ccc(C2C3=C(CCCC3=O)Nc3nc(SCC(=O)NCc4ccco4)[nH]c(=O)c32)cc1 (stereo not drawn)	7.94 µM (active)	–
CCCCC(=O)Nc1nnc(SCC(=O)NC2CCCC2)s1	–	-12.4% [at 2.29 µM]
O=C(NC(N1CCCC1)C(Cl)(Cl)Cl)c1ccccc1 (stereo not drawn)	inactive	–
CCOC(=O)CCN1C(=O)[C@H]2[C@H]3[C@H](O)[C@H](O)C/C(=N/OCC(C)C)[C@H]3CC[C@@H]2C1=O	–	-22.9% [at 11.4 µM]
CN[C@@H]1NC(=O)c2ccccc2N1Cc1ccc(F)cc1	–	-12.4% [at 11.4 µM]
Cc1nc2ncnn2c(C)c1CCC(=O)NC(C)c1ccc2c(c1)OCCO2 (stereo not drawn)	15.8 µM (active)	–
OCCn1cnc2c(SCc3ccccc3)ncnc21	–	-4.24% [at 11.4 µM]
COc1cc(Br)c(C(C)NC(=O)c2cccc(Br)c2)cc1OC (stereo not drawn)	0.282 µM (active)	–
COc1ccccc1CN1CCC2(CCNCC2)CC1	inactive	–
Cc1ccc(C(=O)Nc2ccc(Cc3ccncc3)cc2)cc1[N+](=O)[O-]	0.355 µM (active)	–
N[C@@H](C(=O)O)c1ccc(C(=O)O)cc1	inactive	–
NC1(C(=O)O)C[C@@H](C(=O)O)[C@H](C(=O)O)C1	inactive	–
CCC/C=C(\CCC)C(NC(=O)Cc1ccccc1)c1ccc(C(=O)OC)cc1 (stereo not drawn)	3.98 µM (active)	–
Cc1cccc(CCNc2nc3ccccc3n3nnnc23)c1	inactive	–
COC(=O)CSc1cc(C(F)(F)F)nc(-c2ccccn2)n1	inactive	–
O=c1ccc(Oc2nc(N3CCOCC3)nc(N3CCOCC3)n2)n[nH]1	inactive	–
COC(=O)[C@@]1(Cc2ccccc2)[C@H]2c3cc(C(=O)N4CCCC4)n(Cc4ccc(O)c(OC)c4)c3C[C@H]2CN1C(=O)c1ccccc1	2 µM (active)	–
Cc1cc(NCCO)c2ccccc2n1	inactive	–

SMILES	AC50	activity, negative = inhibition
COc1ccc2nc(C)cc(SCC(=O)NNC(=O)COc3ccccc3)c2c1	2.82 µM (active)	–
Cc1c(Nc2cc(N3CCCC(C)C3)c3nonc3c2[N+](=O)[O-])c(=O)n(-c2ccccc2)n1C (stereo not drawn)	inactive	–
COCC(=O)N1CCC2(CCCN(C(=O)Nc3cccc(F)c3)C2)CC1	inactive	–
CN(C)C(=O)c1ccc(-c2ccc3ncnc(NCc4ccccc4)c3c2)cc1	15.8 µM (active)	–
O=C(Oc1ccc2ccccc2c1Br)N1CCCCCC1	14.1 µM (active)	–
COc1ccc(CCNC(=O)CCN2C(=O)C(C)Oc3ccc(C)cc32)cc1OC (stereo not drawn)	1.78 µM (active)	–
COc1ccc(CNC(=O)C(c2ccc(C)cc2)N(Cc2cccs2)C(=O)c2ccc3c(c2)OCCO3)cc1 (stereo not drawn)	1 µM (active)	–
O=C(O)c1c[nH]c2cc(OCc3ccccc3)ccc2c1=O	–	-10.2% [at 11.4 µM]
C=CC(=O)NC(NC(=O)C=C)c1ccc(Br)cc1	inactive	–
c1ccc(CCNc2ccccn2)nc1	–	-14.6% [at 11.4 µM]
CCC(=O)N1CCN(C(=O)c2ccccc2)CC1	inactive	–
Cc1ccc(NS(=O)(=O)c2cc(C(=O)NCc3ccccn3)ccc2Cl)cc1	3.98 µM (active)	–
CCN(CC)C(=O)CSc1nc2ccc(NC(=O)CSc3nnc(COc4ccccc4C)n3C)cc2s1	–	-17.9% [at 2.29 µM]
CN(C)c1ncnc2c1ncn2CCn1cnc2c(N(C)C)ncnc21	–	8.51% [at 11.4 µM]
C=CCn1c(=O)c2c(nc(Br)n2Cc2ccccc2Cl)n(C)c1=O	0.794 µM (active)	–
O=C(COC(=O)COc1ccccc1)Nc1ccc(OC(F)(F)F)cc1	inactive	–
COc1ccc(CN2C(=O)CN(C3CCCCCC3)C(=O)C2c2ccc(OC)c(OC)c2)cc1 (stereo not drawn)	1.58 µM (active)	–
CCOc1ccc(OCC)c(-c2c(=O)n(OCc3ccccc3C(=O)OC)c3ccccc3[n+]2[O-])c1	14.1 µM (active)	–
CC1CN(C(NC(=O)C(C)(C)C)C(Cl)(Cl)Cl)CC(C)O1 (stereo not drawn)	inactive	–
COc1cccc(-c2cc(C(F)(F)F)nc(N3CCOCC3)n2)c1	28.2 µM (active)	–
COC(=O)Nc1nc2ccc(Sc3ccccc3)cc2[nH]1	inactive	–
O=P(O)(COc1ccccc1)COc1ccccc1	inactive	–
Cc1cccc(-n2c(Cn3nc(C)c([N+](=O)[O-])c3C)n[nH]c2=S)c1	–	-17% [at 2.29 µM]
Nc1nc(NCCc2ccc(O)cc2)nc2nc(-c3ccco3)nn12	15.8 µM (active)	–

SMILES	AC50	activity, negative = inhibition
O=[N+]([O-])c1ccc2c(c1)Cc1cc(N=Cc3ccc4c(c3)OCO4)ccc1-2	–	-16.1% [at 11.4 µM]
O=C(CCNS(=O)(=O)c1ccc2c(c1)CCC(=O)N2)NCc1ccc2c(c1)OCO2	1.41 µM (active)	–
COc1ccc(-c2nc(-c3cccc(C)c3)nc(N3CCN(C)CC3)c2C#N)cc1	–	-13.1% [at 2.29 µM]
Cc1ccccc1OCC(O)Cn1c(NCc2ccccc2)nc2c1c(=O)[nH]c(=O)n2C (stereo not drawn)	11.2 µM (active)	–
O=C(O)c1c2c(c(O)c3c1CN(C1CCCCC1)CO3)OCN(C1CCCCC1)C2	–	-0.201% [at 11.4 µM]
CCOC(=O)c1c(O)[nH]c(=O)c(CC)c1C	–	-7.96% [at 11.4 µM]
COc1ccc(CCNC(=O)CC(NS(=O)(=O)c2ccc(NC(C)=O)cc2)C(C)C)cc1OC (stereo not drawn)	15.8 µM (active)	–
COc1ccc(OCCSc2ncn[nH]2)cc1	14.1 µM (active)	–
Cc1ccc(CNC(=O)CCNS(=O)(=O)c2ccc3c(c2)c(=O)n(C)c(=O)n3C)cc1	1.78 µM (active)	–
C[C@H](N)CCCC(C)(C)O	–	-5.82% [at 25.6 µM]
O=C(CCN1CCCCC1)N1CCc2c([nH]c3ccccc23)[C@H]1c1cccnc1	–	-11.2% [at 11.4 µM]
Cc1ccc(CNC(=O)C2CCC(=O)N2C2CCCCC2)cc1 (stereo not drawn)	7.94 µM (active)	–
CN(C)c1nc(-c2cccnc2)nc2ccccc12	7.94 µM (active)	–
O=C(O)C1CCCCC1C(=O)Nc1cc(Cl)ccc1Cl (stereo not drawn)	inactive	–
CC(C)=NNc1ncnc2nc[nH]c12	–	4.57% [at 11.4 µM]
Cc1ccc(Nc2c([N+](=O)[O-])ccc3c2=NC2(CCCCC2)N=3)cc1	7.08 µM (active)	–
CO[C@]1(NC(=O)CSCC#N)C(=O)N2C(C(=O)O)=C(CSc3nnnn3C)CS[C@H]21	inactive	–
CCCC/C=C/C(NC(=O)c1ccc(-c2ccccc2)cc1)c1ccccc1 (stereo not drawn)	inactive	–
COc1cccc(-c2cc(NCc3cnc(C)cn3)ncn2)c1	25.1 µM (active)	–
CCCCCC1CCC(C(=O)NNC(=S)NCC)CC1 (stereo not drawn)	–	-1.07% [at 2.29 µM]
CCn1cc(C(=O)O)c(=O)c2cc(F)c(N3CCN[C@@H](C)C3)c(F)c21	inactive	–
